Experimental data: ChEMBL document CHEMBL2218924, “A broad activity screen in support of a chemogenomic map for kinase signalling research and drug discovery” (Biochem J, 2013)

These molecules were tested against Aurora kinase B (Homo sapiens) (UniProt Q96GD4). Conditions: at 10 µM.
Aurora kinase B (Homo sapiens), sequence (Q96GD4 whole entry): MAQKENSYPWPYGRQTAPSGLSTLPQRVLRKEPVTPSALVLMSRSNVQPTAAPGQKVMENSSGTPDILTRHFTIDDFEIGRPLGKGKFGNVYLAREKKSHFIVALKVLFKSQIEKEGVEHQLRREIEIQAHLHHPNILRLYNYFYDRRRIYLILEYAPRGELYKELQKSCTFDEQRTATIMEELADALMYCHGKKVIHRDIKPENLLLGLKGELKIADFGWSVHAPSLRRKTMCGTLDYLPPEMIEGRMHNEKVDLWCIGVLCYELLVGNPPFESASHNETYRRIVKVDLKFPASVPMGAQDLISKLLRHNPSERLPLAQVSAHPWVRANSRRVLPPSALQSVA

Row | Structure (SMILES) | residual activity
1 | CCc1nc(-c2ccc(OC)cc2)[nH]c1-c1ccncc1 | 62%
2 | c1cc(-c2cnn3cc(-c4ccc(OCCN5CCCCC5)cc4)cnc23)ccn1 | 2%
3 | COC(=O)[C@@]1(O)C[C@H]2O[C@]1(C)n1c3ccccc3c3c4c(c5c6ccccc6n2c5c31)C(=O)NC4 | 0%
4 | O=[N+]([O-])/C=C/c1ccc2c(c1)OCO2 | 90%
5 | C[S+]([O-])c1ccc(-c2nc(-c3ccc(F)cc3)c(-c3ccncc3)[nH]2)cc1 (centres undefined) | 80%
6 | CC(C)[C@H](CO)Nc1nc(Nc2cccc(Cl)c2)c2ncn(C(C)C)c2n1 | 17%
7 | O=C1NC(=O)c2c1c1c3ccccc3n3c1c1c2c2ccccc2n1C1CCC3O1 | 4%
8 | O=c1[nH]c2ccccc2n1C1CCN(Cc2ccc(-c3nc4cc5[nH]cnc5cc4nc3-c3ccccc3)cc2)CC1 | 77%
9 | COc1cc(OC)c(/C=C2\C(=O)Nc3ccccc32)c(OC)c1 | 48%
10 | N/C(=N\[N+](=O)[O-])N/N=C\c1ccc(-c2cccc([N+](=O)[O-])c2)o1 | 53%
11 | COc1ccc2c(c1)/C(=C/c1cnc[nH]1)C(=O)N2 | 0%
12 | CCn1cnc2c(Nc3cccc(Cl)c3)nc(N[C@@H]3CCCC[C@@H]3N)nc21 | 1%
13 | CC(C)(C)c1cc(C=C(C#N)C#N)cc(Br)c1O | 45%
14 | O=C1Nc2ccc3ncsc3c2/C1=C/c1c[nH]cn1 | 0%
15 | COc1cc2ncnc(Nc3ccc(OCc4ccccc4)cc3)c2cc1OC | 3%
16 | COc1ccc2c(c[n+](C)c3c4cc5c(cc4ccc23)OCO5)c1OC | 60%

Each molecule was assayed against T1, Aurora kinase C (Homo sapiens) (UniProt Q9UQB9). Conditions: at 1 µM.
T1 sequence (whole entry): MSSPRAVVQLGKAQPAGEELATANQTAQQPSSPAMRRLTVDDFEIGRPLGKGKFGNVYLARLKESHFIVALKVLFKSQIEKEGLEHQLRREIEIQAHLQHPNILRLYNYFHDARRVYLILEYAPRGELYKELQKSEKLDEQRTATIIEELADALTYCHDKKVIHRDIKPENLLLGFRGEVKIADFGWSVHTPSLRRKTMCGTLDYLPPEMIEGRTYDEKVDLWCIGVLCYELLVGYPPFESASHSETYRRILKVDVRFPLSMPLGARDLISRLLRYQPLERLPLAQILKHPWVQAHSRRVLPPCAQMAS

Row | Structure (SMILES) | residual activity
17 | CCc1nc(-c2ccc(OC)cc2)[nH]c1-c1ccncc1 | 103%
18 | c1cc(-c2cnn3cc(-c4ccc(OCCN5CCCCC5)cc4)cnc23)ccn1 | 35%
19 | COC(=O)[C@@]1(O)C[C@H]2O[C@]1(C)n1c3ccccc3c3c4c(c5c6ccccc6n2c5c31)C(=O)NC4 | 2%
20 | O=[N+]([O-])/C=C/c1ccc2c(c1)OCO2 | 102%
21 | C[S+]([O-])c1ccc(-c2nc(-c3ccc(F)cc3)c(-c3ccncc3)[nH]2)cc1 (centres undefined) | 115%
22 | CC(C)[C@H](CO)Nc1nc(Nc2cccc(Cl)c2)c2ncn(C(C)C)c2n1 | 96%
23 | O=c1[nH]c2ccccc2n1C1CCN(Cc2ccc(-c3nc4cc5[nH]cnc5cc4nc3-c3ccccc3)cc2)CC1 | 108%
24 | COc1cc(OC)c(/C=C2\C(=O)Nc3ccccc32)c(OC)c1 | 83%
25 | N/C(=N\[N+](=O)[O-])N/N=C\c1ccc(-c2cccc([N+](=O)[O-])c2)o1 | 97%
26 | COc1ccc2c(c1)/C(=C/c1cnc[nH]1)C(=O)N2 | 34%
27 | CCn1cnc2c(Nc3cccc(Cl)c3)nc(N[C@@H]3CCCC[C@@H]3N)nc21 | 22%
28 | CC(C)(C)c1cc(C=C(C#N)C#N)cc(Br)c1O | 115%
29 | O=C1Nc2ccc3ncsc3c2/C1=C/c1c[nH]cn1 | 18%
30 | COc1cc2ncnc(Nc3ccc(OCc4ccccc4)cc3)c2cc1OC | 106%

Each molecule was assayed against T1, Aurora kinase C (Homo sapiens). Conditions: at 10 µM.

Row | Structure (SMILES) | residual activity
31 | c1cc(-c2cnn3cc(-c4ccc(OCCN5CCCCC5)cc4)cnc23)ccn1 | 4%
32 | COC(=O)[C@@]1(O)C[C@H]2O[C@]1(C)n1c3ccccc3c3c4c(c5c6ccccc6n2c5c31)C(=O)NC4 | 1%
33 | O=[N+]([O-])/C=C/c1ccc2c(c1)OCO2 | 77%
34 | C[S+]([O-])c1ccc(-c2nc(-c3ccc(F)cc3)c(-c3ccncc3)[nH]2)cc1 (centres undefined) | 108%
35 | CC(C)[C@H](CO)Nc1nc(Nc2cccc(Cl)c2)c2ncn(C(C)C)c2n1 | 78%
36 | O=c1[nH]c2ccccc2n1C1CCN(Cc2ccc(-c3nc4cc5[nH]cnc5cc4nc3-c3ccccc3)cc2)CC1 | 86%
37 | COc1cc(OC)c(/C=C2\C(=O)Nc3ccccc32)c(OC)c1 | 87%
38 | N/C(=N\[N+](=O)[O-])N/N=C\c1ccc(-c2cccc([N+](=O)[O-])c2)o1 | 88%
39 | COc1ccc2c(c1)/C(=C/c1cnc[nH]1)C(=O)N2 | 4%
40 | CCn1cnc2c(Nc3cccc(Cl)c3)nc(N[C@@H]3CCCC[C@@H]3N)nc21 | 3%
41 | CC(C)(C)c1cc(C=C(C#N)C#N)cc(Br)c1O | 99%
42 | O=C1Nc2ccc3ncsc3c2/C1=C/c1c[nH]cn1 | -1%
43 | COc1cc2ncnc(Nc3ccc(OCc4ccccc4)cc3)c2cc1OC | 58%
44 | COc1ccc2c(c[n+](C)c3c4cc5c(cc4ccc23)OCO5)c1OC | 90%

Each molecule was assayed against Tyrosine-protein kinase receptor UFO (Homo sapiens) (UniProt P30530). Conditions: at 1 µM.
Tyrosine-protein kinase receptor UFO (Homo sapiens), sequence (P30530 whole entry): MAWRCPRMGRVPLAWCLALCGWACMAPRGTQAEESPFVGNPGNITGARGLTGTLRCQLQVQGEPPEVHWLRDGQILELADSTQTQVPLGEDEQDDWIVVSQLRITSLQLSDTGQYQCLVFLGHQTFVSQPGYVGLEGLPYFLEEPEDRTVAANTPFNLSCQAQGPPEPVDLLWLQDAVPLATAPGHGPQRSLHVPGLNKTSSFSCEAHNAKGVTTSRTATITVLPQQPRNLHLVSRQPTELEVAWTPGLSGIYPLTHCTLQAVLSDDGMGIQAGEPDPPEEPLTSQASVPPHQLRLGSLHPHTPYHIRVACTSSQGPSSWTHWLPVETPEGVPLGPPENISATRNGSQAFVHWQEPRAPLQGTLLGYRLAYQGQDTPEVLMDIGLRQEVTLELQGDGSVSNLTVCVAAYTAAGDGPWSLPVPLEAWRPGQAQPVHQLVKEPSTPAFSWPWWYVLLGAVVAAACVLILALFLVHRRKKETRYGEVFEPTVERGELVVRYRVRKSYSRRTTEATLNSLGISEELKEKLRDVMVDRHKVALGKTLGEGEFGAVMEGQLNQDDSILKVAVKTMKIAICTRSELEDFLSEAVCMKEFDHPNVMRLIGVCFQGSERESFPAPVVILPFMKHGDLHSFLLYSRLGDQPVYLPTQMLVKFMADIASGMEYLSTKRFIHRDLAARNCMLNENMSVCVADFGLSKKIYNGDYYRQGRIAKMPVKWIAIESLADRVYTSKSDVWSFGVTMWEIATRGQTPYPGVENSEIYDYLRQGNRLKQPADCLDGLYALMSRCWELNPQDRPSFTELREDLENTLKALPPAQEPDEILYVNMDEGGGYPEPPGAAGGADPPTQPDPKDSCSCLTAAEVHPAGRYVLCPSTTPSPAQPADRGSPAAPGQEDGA

Row | Structure (SMILES) | residual activity
45 | c1cc(-c2cnn3cc(-c4ccc(OCCN5CCCCC5)cc4)cnc23)ccn1 | 76%
46 | COC(=O)[C@@]1(O)C[C@H]2O[C@]1(C)n1c3ccccc3c3c4c(c5c6ccccc6n2c5c31)C(=O)NC4 | 4%
47 | O=C1c2ccccc2-c2nc3nnnn3nc21 | 81%
48 | O=[N+]([O-])/C=C/c1ccc2c(c1)OCO2 | 69%
49 | C[S+]([O-])c1ccc(-c2nc(-c3ccc(F)cc3)c(-c3ccncc3)[nH]2)cc1 (centres undefined) | 122%
50 | CC(C)[C@H](CO)Nc1nc(Nc2cccc(Cl)c2)c2ncn(C(C)C)c2n1 | 90%
51 | O=C1NC(=O)c2c1c1c3ccccc3n3c1c1c2c2ccccc2n1C1CCC3O1 | 91%
52 | O=c1[nH]c2ccccc2n1C1CCN(Cc2ccc(-c3nc4cc5[nH]cnc5cc4nc3-c3ccccc3)cc2)CC1 | 77%
53 | COc1cc(OC)c(/C=C2\C(=O)Nc3ccccc32)c(OC)c1 | 98%
54 | N/C(=N\[N+](=O)[O-])N/N=C\c1ccc(-c2cccc([N+](=O)[O-])c2)o1 | 94%
55 | CCn1cnc2c(Nc3cccc(Cl)c3)nc(N[C@@H]3CCCC[C@@H]3N)nc21 | 78%
56 | CC(C)(C)c1cc(C=C(C#N)C#N)cc(Br)c1O | 108%
57 | O=C1Nc2ccc3ncsc3c2/C1=C/c1c[nH]cn1 | 26%
58 | COc1cc2ncnc(Nc3ccc(OCc4ccccc4)cc3)c2cc1OC | 63%
59 | COc1ccc2c(c[n+](C)c3c4cc5c(cc4ccc23)OCO5)c1OC | 93%
